PubChem BioAssay AID1789 (The Scripps Research Institute Molecular Screening Center, 2009)
The whole screen tested about 290,000 compounds, of which about 2,700 (0.93%) were called active. The sample holds actives, similar compounds and a random draw of the others, so the mix is not that of the screen.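 How the source made its calls: active means inhibition above the screen-wide mean plus 3 SD, computed separately per campaign (cut at about 16% in these data); inactive means the rest.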

System: Heat shock protein HSP 90 (rabbit reticulocyte lysate; luciferase refolding)
Assay: HSP90 inhibitors, primary screen, cell lysate, luminescence (AID 1789);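 further: 0% = DMSO wells and 100% = 60 µM geldanamycin wells; inhibitors lower the luminescence because luciferase stays unfolded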
Settings: 3 h, at 5.6 µM, hits give high values

| Compound | inhibition |
| --- | --- |
| O=C(NC(c1ccc(Cl)cc1)P(=O)(Oc1ccccc1)Oc1ccccc1)OCc1ccccc1 (stereo not given) | 1.96% (inactive) |
| Cc1nc2ccc(N3CCN(C)CC3)cc2nc1C | 1.77% (inactive) |
| O=c1c2ccccc2nc(/C=C/c2ccc(F)cc2)n1-c1ccccc1O | -2.14% (inactive) |
| CN(c1ccccc1)c1ccc([N+](=O)[O-])c2nonc12 | 3.91% (inactive) |
| CC1=CC(=Cc2sc3ccccc3[n+]2C)C=C(C)O1 | 0.85% (inactive) |
| CC(C)CN1CCN(Cc2ccccc2C(F)(F)F)CC1CCO (stereo not given) | -3.13% (inactive) |
| O=c1c2ccccc2nc(/C=C/c2ccco2)n1-c1ccccc1O | 19.4% (active) |
| CN1CCN(c2cc(N3CCNCC3)ccc2[N+](=O)[O-])CC1 | -3.02% (inactive) |
| COc1cccc(-c2nc3ccc(N4CCN(C)CC4)cc3[nH]2)c1 | 60.8% (active) |
| O=c1c2ccccc2nc(-c2ccco2)n1-c1ccc(Br)cn1 | -1.12% (inactive) |
